# Results: publication PMC7862700, “An all-to-all approach to the identification of sequence-specific readers for epigenetic DNA modifications on cytosine”
# What was measured:
# Assay in all cases: DAPPL (digital affinity profiling via proximity ligation, sequencing); 10 mM Tris-HCl pH 7.5, 50 mM NaCl, 1 mM DTT, 4% glycerol, room temperature, 30 min; GST-TFs on glutathione beads, 16-mer random dsDNA library, 0.1% formaldehyde crosslink after washing; high values mean tight binding
# FEV = target: T1, FEV (Homo sapiens, UniProt Q99581 1-238); conditions: protein: recombinant; tags: N-terminal GST; dsDNA, one strand shown
# T1 sequence: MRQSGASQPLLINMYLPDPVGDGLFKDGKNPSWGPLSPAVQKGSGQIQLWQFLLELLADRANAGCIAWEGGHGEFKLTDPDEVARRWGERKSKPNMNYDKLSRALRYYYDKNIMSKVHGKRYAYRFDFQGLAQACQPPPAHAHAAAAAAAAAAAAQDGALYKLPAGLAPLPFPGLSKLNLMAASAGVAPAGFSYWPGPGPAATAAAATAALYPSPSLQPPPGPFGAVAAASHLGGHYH
# Summary of the method: (§1)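 Sequencing on an Illumina NextSeq500 followed washing, crosslinking with 0.1% formaldehyde, proximity ligation (BsaI/T4 ligase, 1 h, 37 °C) and PCR amplification of pools that had been incubated for 30 min at room temperature with 200 nmole of a random double-stranded 16-mer DNA library in Tris/NaCl/DTT/glycerol buffer. Each pool held DNA-barcoded human transcription factors, expressed in yeast as GST fusions and captured on glutathione beads, plus a tag-only sample. Binding signal is a hexamer's read frequency for a factor divided by its frequency in the tag-only sample.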
# ETV5 = ETV5 (Homo sapiens, UniProt P41161 1-510); conditions: protein: recombinant; tags: N-terminal GST; dsDNA, one strand shown
# Sequence of ETV5 (P41161 whole entry): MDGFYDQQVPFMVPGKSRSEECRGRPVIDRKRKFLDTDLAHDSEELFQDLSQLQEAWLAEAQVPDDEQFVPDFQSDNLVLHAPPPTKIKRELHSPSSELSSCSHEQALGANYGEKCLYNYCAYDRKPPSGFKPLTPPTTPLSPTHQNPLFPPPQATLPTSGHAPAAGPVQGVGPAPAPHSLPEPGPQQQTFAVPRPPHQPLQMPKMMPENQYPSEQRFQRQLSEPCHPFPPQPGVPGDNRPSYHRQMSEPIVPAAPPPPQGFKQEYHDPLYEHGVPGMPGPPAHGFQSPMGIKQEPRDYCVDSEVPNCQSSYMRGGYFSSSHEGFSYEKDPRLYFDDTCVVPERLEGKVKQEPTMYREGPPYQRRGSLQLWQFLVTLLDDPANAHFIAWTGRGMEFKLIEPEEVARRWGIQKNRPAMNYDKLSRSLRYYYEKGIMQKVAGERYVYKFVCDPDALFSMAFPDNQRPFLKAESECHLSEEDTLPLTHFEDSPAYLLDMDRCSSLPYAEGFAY
# Summary of the method: as §1
# HSF1 = HSF1 (Homo sapiens, UniProt Q00613 1-529); conditions: protein: recombinant; tags: N-terminal GST; chain copies: 3; dsDNA, one strand shown
# Sequence of HSF1 (Q00613 whole entry): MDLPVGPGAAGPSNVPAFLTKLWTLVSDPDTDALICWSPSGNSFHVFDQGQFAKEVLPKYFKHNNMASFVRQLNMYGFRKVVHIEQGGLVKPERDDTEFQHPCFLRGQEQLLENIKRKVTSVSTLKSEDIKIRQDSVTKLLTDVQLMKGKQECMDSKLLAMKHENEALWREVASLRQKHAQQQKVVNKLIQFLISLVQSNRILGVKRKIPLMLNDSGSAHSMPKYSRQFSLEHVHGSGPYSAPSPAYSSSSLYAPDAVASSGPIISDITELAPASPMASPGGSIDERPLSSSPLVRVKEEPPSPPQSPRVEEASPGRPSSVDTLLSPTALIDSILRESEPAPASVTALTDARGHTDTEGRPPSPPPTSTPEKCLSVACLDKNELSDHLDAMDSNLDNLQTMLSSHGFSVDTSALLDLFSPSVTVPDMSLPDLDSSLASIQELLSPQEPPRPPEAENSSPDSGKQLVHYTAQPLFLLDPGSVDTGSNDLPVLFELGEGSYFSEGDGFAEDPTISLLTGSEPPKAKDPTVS
# Summary of the method: as §1
# SPIC = target: T2, SPIC (Homo sapiens, UniProt Q8N5J4 1-248); conditions: protein: recombinant; tags: N-terminal GST; dsDNA, one strand shown
# T2 sequence: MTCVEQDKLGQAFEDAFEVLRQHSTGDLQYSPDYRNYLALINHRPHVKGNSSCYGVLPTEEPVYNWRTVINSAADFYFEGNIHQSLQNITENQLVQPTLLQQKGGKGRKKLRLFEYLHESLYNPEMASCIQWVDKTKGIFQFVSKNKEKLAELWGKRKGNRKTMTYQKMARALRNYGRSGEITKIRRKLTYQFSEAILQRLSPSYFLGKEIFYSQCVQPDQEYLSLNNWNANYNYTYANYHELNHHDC
# Summary of the method: as §1
# ELF4 = ELF4 (Homo sapiens, UniProt Q99607 1-663); conditions: protein: recombinant; tags: N-terminal GST; dsDNA, one strand shown
# Sequence of ELF4 (Q99607 whole entry): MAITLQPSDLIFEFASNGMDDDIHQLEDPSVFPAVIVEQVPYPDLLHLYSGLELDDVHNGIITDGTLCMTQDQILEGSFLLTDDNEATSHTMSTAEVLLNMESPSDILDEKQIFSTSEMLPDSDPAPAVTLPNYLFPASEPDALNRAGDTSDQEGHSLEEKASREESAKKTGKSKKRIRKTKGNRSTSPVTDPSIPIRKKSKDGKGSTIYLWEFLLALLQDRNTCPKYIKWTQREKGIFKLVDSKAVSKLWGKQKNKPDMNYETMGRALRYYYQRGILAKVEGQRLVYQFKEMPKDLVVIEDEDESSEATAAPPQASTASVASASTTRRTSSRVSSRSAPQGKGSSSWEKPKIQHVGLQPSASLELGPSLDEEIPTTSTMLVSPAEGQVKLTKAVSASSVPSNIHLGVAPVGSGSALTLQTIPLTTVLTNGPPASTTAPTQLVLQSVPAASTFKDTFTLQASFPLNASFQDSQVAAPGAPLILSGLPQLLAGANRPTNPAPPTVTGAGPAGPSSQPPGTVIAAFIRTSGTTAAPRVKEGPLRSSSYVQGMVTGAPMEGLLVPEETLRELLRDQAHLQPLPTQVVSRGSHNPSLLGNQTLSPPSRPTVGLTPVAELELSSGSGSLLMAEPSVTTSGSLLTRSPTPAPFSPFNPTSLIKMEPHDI
# Summary of the method: as §1
# ELK4 = target: T3, ELK4 (Homo sapiens, UniProt P28324-2 1-405); conditions: protein: recombinant; tags: N-terminal GST; dsDNA, one strand shown
# T3 sequence: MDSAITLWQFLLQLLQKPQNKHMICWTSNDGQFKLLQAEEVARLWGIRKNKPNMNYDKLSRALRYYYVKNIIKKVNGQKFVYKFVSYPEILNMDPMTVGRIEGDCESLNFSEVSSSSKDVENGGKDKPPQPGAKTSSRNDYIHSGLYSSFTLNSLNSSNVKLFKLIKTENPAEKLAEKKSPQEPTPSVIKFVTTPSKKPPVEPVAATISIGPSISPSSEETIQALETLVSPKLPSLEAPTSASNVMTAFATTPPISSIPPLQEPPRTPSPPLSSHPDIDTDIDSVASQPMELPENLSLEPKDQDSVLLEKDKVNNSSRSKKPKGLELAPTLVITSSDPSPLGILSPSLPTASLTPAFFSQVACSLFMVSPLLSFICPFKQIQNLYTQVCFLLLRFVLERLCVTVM
# Summary of the method: as §1
# ETV2 = target: T4, ETV2 (Homo sapiens, UniProt O00321 1-342); conditions: protein: recombinant; tags: N-terminal GST; dsDNA, one strand shown
# T4 sequence: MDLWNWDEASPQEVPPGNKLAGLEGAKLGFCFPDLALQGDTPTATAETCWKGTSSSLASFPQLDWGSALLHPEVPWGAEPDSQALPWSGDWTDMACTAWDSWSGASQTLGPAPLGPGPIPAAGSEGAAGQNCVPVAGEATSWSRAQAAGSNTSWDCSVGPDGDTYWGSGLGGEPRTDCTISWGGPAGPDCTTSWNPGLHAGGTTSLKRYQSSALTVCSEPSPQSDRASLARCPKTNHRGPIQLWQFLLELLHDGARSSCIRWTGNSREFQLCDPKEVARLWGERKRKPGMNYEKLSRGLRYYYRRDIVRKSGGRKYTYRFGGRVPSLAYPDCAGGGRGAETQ
# Summary of the method: as §1
# ELF3 = target: T5, ELF3 (Homo sapiens, UniProt P78545 1-371); conditions: protein: recombinant; tags: N-terminal GST; dsDNA, one strand shown
# T5 sequence: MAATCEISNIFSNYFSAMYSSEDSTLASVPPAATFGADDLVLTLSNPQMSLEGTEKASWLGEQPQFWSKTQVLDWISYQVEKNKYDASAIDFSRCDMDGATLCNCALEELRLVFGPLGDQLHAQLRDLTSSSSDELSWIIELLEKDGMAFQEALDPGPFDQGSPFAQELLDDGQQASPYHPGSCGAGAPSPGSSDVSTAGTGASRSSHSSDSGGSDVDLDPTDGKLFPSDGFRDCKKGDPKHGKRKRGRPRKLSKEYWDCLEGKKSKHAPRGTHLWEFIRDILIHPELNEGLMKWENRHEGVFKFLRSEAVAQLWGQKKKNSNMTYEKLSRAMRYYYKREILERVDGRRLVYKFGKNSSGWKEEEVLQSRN
# Summary of the method: as §1
# CRX = CRX (Homo sapiens, UniProt O43186 1-299); conditions: protein: recombinant; tags: N-terminal GST; dsDNA, one strand shown
# Sequence of CRX (O43186 whole entry): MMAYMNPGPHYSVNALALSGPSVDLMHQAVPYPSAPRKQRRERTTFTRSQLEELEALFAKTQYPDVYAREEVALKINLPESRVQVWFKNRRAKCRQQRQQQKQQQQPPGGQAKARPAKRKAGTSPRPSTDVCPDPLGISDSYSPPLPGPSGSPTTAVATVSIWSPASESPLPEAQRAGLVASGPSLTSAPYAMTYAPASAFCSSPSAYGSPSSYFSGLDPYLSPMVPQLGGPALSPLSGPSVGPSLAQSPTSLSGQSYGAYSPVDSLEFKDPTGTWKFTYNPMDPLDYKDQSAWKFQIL
# Summary of the method: as §1
# ETV1 = ETV1 (Homo sapiens, UniProt P50549 1-477); conditions: protein: recombinant; tags: N-terminal GST; dsDNA, one strand shown
# Sequence of ETV1 (P50549 whole entry): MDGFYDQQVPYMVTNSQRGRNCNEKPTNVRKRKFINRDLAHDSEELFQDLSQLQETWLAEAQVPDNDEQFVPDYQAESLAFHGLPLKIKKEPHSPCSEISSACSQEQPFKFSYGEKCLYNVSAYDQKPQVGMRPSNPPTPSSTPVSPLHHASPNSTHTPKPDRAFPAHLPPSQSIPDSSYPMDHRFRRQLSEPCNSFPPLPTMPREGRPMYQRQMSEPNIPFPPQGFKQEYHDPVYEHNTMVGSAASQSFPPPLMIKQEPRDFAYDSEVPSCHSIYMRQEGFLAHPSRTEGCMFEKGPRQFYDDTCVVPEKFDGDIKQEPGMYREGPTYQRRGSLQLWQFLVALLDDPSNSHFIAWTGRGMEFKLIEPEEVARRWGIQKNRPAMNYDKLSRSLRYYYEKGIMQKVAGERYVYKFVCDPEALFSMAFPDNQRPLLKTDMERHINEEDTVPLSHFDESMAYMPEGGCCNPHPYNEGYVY
# Summary of the method: as §1
# ERF = target: T6, ERF (Homo sapiens, UniProt P50548 1-548); conditions: protein: recombinant; tags: N-terminal GST; dsDNA, one strand shown
# T6 sequence: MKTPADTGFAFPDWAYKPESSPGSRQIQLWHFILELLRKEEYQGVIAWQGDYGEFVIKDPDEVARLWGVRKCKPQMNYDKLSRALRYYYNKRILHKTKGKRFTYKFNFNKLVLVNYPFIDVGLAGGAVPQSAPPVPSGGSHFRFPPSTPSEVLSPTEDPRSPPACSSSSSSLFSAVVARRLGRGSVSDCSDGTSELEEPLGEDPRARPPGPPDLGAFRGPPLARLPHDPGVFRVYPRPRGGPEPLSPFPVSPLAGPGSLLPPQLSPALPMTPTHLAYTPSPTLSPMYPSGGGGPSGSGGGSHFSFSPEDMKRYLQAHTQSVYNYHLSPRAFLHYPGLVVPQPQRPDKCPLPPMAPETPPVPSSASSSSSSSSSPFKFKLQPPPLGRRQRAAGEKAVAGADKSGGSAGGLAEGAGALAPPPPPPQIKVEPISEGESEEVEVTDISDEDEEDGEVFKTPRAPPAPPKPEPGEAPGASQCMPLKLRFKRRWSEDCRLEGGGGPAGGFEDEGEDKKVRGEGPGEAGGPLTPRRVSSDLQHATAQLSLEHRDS
# Summary of the method: as §1
# ETV3L = target: T7, ETV3L (Homo sapiens, UniProt Q6ZN32 1-361); conditions: protein: recombinant; tags: N-terminal GST; dsDNA, one strand shown
# T7 sequence: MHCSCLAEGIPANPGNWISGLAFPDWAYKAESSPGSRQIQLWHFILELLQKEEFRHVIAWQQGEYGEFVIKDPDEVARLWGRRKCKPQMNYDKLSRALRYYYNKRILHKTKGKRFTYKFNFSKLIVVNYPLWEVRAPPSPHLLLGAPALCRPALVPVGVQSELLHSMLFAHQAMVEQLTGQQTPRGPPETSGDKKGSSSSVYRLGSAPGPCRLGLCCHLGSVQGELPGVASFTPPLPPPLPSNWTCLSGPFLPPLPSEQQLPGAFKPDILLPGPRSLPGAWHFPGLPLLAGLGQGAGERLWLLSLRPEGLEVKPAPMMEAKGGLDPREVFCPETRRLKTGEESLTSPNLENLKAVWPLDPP
# Summary of the method: as §1
# ETS2 = target: T8, ETS2 (Homo sapiens, UniProt P15036 1-469); conditions: protein: recombinant; tags: N-terminal GST; dsDNA, one strand shown
# T8 sequence: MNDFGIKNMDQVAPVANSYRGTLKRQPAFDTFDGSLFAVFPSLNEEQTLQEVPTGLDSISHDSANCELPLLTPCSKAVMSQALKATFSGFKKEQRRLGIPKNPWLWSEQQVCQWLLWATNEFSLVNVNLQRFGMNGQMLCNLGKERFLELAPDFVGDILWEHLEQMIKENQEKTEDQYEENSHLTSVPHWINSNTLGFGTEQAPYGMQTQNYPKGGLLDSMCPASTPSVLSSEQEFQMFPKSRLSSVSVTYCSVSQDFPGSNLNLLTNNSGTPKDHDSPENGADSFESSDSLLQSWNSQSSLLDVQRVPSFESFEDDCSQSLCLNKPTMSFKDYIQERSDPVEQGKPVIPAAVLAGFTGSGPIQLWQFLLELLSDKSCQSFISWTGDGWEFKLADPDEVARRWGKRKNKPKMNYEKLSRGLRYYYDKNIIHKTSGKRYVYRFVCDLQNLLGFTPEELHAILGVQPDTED
# Summary of the method: as §1
# SPDEF = target: T9, SPDEF (Homo sapiens, UniProt O95238 1-335); conditions: protein: recombinant; tags: N-terminal GST; dsDNA, one strand shown
# T9 sequence: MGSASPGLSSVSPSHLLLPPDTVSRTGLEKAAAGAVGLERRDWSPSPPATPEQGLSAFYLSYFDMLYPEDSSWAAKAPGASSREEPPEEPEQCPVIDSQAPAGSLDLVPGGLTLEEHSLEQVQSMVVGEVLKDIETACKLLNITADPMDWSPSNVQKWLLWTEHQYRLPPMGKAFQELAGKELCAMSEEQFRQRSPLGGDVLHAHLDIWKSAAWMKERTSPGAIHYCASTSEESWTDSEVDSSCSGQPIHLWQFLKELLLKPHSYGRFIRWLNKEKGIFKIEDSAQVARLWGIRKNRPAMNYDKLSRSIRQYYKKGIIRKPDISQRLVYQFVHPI
# Summary of the method: as §1
# ETV7 = target: T10, ETV7 (Homo sapiens, UniProt Q9Y603 1-341); conditions: protein: recombinant; tags: N-terminal GST; dsDNA, one strand shown
# T10 sequence: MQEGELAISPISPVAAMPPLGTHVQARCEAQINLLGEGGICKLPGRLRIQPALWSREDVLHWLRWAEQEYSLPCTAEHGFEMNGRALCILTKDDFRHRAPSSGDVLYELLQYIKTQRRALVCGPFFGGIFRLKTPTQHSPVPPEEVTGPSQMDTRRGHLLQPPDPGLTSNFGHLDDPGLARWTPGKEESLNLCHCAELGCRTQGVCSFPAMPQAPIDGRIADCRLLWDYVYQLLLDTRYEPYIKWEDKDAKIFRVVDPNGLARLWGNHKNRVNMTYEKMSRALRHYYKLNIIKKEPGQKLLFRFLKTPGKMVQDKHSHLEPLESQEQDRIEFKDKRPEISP
# Summary of the method: as §1
# ELF5 = target: T11, ELF5 (Homo sapiens, UniProt Q9UKW6-2 1-255); conditions: protein: recombinant; tags: N-terminal GST; dsDNA, one strand shown
# T11 sequence: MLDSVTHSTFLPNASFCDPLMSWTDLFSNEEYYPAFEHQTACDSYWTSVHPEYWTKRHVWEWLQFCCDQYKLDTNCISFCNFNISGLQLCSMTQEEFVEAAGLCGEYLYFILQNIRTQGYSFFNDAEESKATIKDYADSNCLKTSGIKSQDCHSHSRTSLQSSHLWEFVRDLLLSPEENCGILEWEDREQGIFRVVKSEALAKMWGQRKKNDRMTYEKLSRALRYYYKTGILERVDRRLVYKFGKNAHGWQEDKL
# Summary of the method: as §1
# ETV3 = target: T12, ETV3 (Homo sapiens, UniProt P41162-2 1-143); conditions: protein: recombinant; tags: N-terminal GST; dsDNA, one strand shown
# T12 sequence: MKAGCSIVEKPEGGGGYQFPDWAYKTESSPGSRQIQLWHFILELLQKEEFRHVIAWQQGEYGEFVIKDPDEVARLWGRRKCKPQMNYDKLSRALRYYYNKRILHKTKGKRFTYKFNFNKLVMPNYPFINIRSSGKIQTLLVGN
# Summary of the method: as §1
# ETV6 = ETV6 (Homo sapiens, UniProt P41212 1-452); conditions: protein: recombinant; tags: N-terminal GST; dsDNA, one strand shown
# Sequence of ETV6 (P41212 whole entry): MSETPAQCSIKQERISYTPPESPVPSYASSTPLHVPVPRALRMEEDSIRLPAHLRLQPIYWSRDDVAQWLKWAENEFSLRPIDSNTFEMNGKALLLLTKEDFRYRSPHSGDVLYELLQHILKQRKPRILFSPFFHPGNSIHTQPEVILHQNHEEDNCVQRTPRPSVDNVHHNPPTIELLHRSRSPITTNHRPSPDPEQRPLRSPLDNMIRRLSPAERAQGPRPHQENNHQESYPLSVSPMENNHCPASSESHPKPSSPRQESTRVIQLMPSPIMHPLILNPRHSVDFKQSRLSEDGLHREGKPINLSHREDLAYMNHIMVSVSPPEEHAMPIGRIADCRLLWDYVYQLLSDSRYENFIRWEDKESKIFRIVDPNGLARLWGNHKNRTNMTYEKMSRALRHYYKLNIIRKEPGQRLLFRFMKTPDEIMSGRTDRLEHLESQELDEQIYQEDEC
# Summary of the method: as §1
sequence,measurement,setting,value
TATGAC,binding signal,FEV,"1.25 fold enrichment (6-mer frequency, TF over GST control)"
same,binding signal,ETV5,"1.33 fold enrichment (6-mer frequency, TF over GST control)"
same,binding signal,HSF1,"1.18 fold enrichment (6-mer frequency, TF over GST control)"
same,binding signal,SPIC,"1.28 fold enrichment (6-mer frequency, TF over GST control)"
same,binding signal,ELF4,"1.32 fold enrichment (6-mer frequency, TF over GST control)"
same,binding signal,ELK4,"1.45 fold enrichment (6-mer frequency, TF over GST control)"
same,binding signal,ETV2,"1.23 fold enrichment (6-mer frequency, TF over GST control)"
same,binding signal,ELF3,"1.45 fold enrichment (6-mer frequency, TF over GST control)"
same,binding signal,CRX,"1.23 fold enrichment (6-mer frequency, TF over GST control)"
same,binding signal,ETV1,"1.26 fold enrichment (6-mer frequency, TF over GST control)"
same,binding signal,ERF,"1.39 fold enrichment (6-mer frequency, TF over GST control)"
same,binding signal,ETV3L,"1.36 fold enrichment (6-mer frequency, TF over GST control)"
same,binding signal,ETS2,"1.31 fold enrichment (6-mer frequency, TF over GST control)"
same,binding signal,SPDEF,"1.33 fold enrichment (6-mer frequency, TF over GST control)"
same,binding signal,ETV7,"1.29 fold enrichment (6-mer frequency, TF over GST control)"
same,binding signal,ELF5,"1.29 fold enrichment (6-mer frequency, TF over GST control)"
same,binding signal,ETV3,"1.2 fold enrichment (6-mer frequency, TF over GST control)"
same,binding signal,ETV6,"1.25 fold enrichment (6-mer frequency, TF over GST control)"
